Reference: PubChem BioAssay (NCATS)
Results filed as inconclusive are left out. Unmarked numbers belong to inactive results. The source made the active and inactive calls. The call rests on the fitted dose curve; in most records, active means well fitted curve in the direction sought with a large enough effect; inconclusive means small, poorly fitted or top-dose-only effect, or another doubt; inactive means no such curve, though single readings can be large; an effect the other way counts as inactive or inconclusive.

Target: Protein phosphatase 1D (Homo sapiens) (UniProt O15297)
Assay: RapidFire Mass Spectrometry qHTS Assay for Modulators of WT P53-Induced Phosphatase 1 (WIP1) (AID 1347424);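 further: amount of dephosphorylated VEPPL-S-QETFS peptide product formed by WIP1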; further: potency means the concentration at half of the fitted maximal effect;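 on activity change, negative = inhibition: plate controls were DMSO wells for no effect and GSK830371 inhibitor control at 10 µM for full effect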
Details: WIP1 dephosphorylation of phosphopeptide, RapidFire MS; series mostly up to 63 µM; activity change, negative = inhibition: at the top concentration
Outline: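 10 nM WIP1 preincubated with compounds 1 hr at room temperature in pH 7.5 Tris buffer with 30 mM MgCl2, 1 mM TCEP; 2 uM VEPPL-pS-QETFS phosphopeptide for 5 min, formic acid quench; dephosphorylated product quantified by RapidFire MS against labelled standard.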

Sequence of Protein phosphatase 1D (Homo sapiens) (O15297 whole entry, looked up): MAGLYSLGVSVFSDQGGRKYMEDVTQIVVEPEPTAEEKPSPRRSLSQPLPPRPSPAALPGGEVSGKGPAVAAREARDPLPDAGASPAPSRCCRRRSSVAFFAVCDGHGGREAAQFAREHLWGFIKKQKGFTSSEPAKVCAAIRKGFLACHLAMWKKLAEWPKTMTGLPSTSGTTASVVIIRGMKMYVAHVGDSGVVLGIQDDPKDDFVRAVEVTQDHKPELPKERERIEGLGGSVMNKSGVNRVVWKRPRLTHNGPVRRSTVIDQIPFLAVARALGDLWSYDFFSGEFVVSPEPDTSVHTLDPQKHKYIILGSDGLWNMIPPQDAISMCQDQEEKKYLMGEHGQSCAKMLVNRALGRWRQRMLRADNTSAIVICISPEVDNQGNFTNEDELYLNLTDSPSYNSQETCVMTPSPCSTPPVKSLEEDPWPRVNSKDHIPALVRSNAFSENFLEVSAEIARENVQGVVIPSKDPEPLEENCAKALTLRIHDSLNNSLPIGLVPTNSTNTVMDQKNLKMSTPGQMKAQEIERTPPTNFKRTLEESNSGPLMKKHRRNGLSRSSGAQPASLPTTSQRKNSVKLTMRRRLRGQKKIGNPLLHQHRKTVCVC

SMILES	Potency	activity change, negative = inhibition
Cc1ccc(N)cc1O	44.7 µM (active)	
CCOCCOC(=O)/C=C/c1ccc(OC)cc1		11.4%
O=C(O)c1c(O)c(-c2ccccc2)nc2ccccc12		-15.9%
Nc1ccccc1N		-15.3% [at 128 µM]
O=C(O)c1ccccc1NCCc1ccccc1		-0.578%

Target: Protein phosphatase 1D (Homo sapiens) (UniProt O15297)
Assay: Rhodamine-PBP qHTS Assay for Modulators of WT P53-Induced Phosphatase 1 (WIP1) (AID 1347425); further: % of control where 0% means no effect
Details: recombinant WIP1, Rhodamine-PBP phosphate fluorescence, real-time; series mostly up to 57.5 µM; activity change, negative = inhibition: at the top concentration
Outline: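 Read-out: Rhodamine-PBP fluorescence (ex 525/em 598 nm) for released Pi, read each minute for 11 min after adding 10 uM VEPPL-pS-QETFS; signal taken as f1 minus pre-substrate f0. Enzyme 5 nM WIP1 with 1 hr room-temperature compound preincubation.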

SMILES	activity change, negative = inhibition
CCOCCOC(=O)/C=C/c1ccc(OC)cc1	6.21%
O=C(O)c1c(O)c(-c2ccccc2)nc2ccccc12	-30.3%
Nc1ccccc1N	-2.69% [at 116 µM]
O=C(O)c1ccccc1NCCc1ccccc1	-13.5%

Test system: not listed separately
Assay: Primary qHTS for inhibitors of La Crosse Virus (LACV) - induced cell death in SH-SY5Y cells (AID 1508616);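 further: top concentration of the series differs between compounds; 0% = infected DMSO wells and 100% = uninfected DMSO wells; higher means more rescue of cells from virus-induced death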
Details: SH-SY5Y LACV cytopathicity rescue, ATP luminescence, 6 d; series mostly up to 4.29 µM; activity change: at the top concentration
Outline: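 SH-SY5Y cells (6000/well) plated 24 h, then given compounds by pin transfer and LACV at 0.01 MOI for 6 days at 37C. Viability measured by ATPLite luminescence, normalized to infected DMSO and uninfected DMSO.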

SMILES	activity change
Cc1ccc(N)cc1O	-5.37% [at 8.54 µM]
O=C(O)c1c(O)c(-c2ccccc2)nc2ccccc12	1.75%
O=C(O)c1ccccc1NCCc1ccccc1	-7.6%
